Test [1] relates to Plasmodium falciparum Sir2 (PF13_0152, Sir2A). In words: pfSir2 binders on small-molecule microarrays, primary screen, biochemical, small-molecule microarray, 635 nm fluorescence (AID 1098).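 Also: score merges spot fluorescence intensity with its signal-to-noise ratio.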 The conditions noted are these: small-molecule microarray binding, fluorescence 635 nm; higher = more signal.
Test [2] is described as follows: small-molecule microarray binders of probe aDKK1, primary screen, biochemical, biotinylated probe, 635/667 nm fluorescence (AID 1099).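 Also: score merges 667nm spot fluorescence with signal to noise across triplicate slides; reference of the scale not given here.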 The conditions noted are these: higher = more signal.
A short description of test [3]: small-molecule microarray binders of probe aCHRDL2, primary screen, biochemical, biotinylated probe, 635/667 nm fluorescence (AID 1100). Particulars: higher = more signal.
Test [4] is described as follows: splicing luciferase reporter signal modulators, primary screen, spliceosome inhibition project, cell-based, HEK293, splice +/- reporter (AID 1101).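 Also: HEK293 cells carrying a splicing-competent luciferase reporter gene; test concentration not given here.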 Particulars: luminescence, 24 h, higher = more signal, called active from +8 up or from −8 down. On the technique in general: In a reporter assay the amount or activity of a reporter protein is the signal.
Test [5] has as its target Fibroblast growth factor 10 (Homo sapiens) (UniProt O15520). Put plainly: FGF10 binders on small-molecule microarrays, primary screen, biochemical, small-molecule microarray, 635 nm fluorescence (AID 1102). Particulars: FGF10 binding, fluorescence 635 nm, higher = more signal.
In test [6] the test system is glycogen synthase kinase-3 (GSK3A per assay name; protocol says GSK3B). Put plainly: GSK3 binders on small-molecule microarrays, primary screen, biochemical, small-molecule microarray, 635 nm fluorescence, GSK3A (AID 1103). Also: the record names both GSK3A and GSK3B. Particulars: small-molecule microarray binding, fluorescence 635 nm; higher = more signal.
Test [7] addresses Epidermal growth factor receptor (Homo sapiens) (UniProt P00533). In words: EGFR binders on small-molecule microarrays, primary screen, biochemical, small-molecule microarray, 635 nm fluorescence (AID 1104).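 Also: score merges 667 nm emission intensity with spot signal to noise over triplicate slides.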 The conditions noted are these: EGFR binding, higher = more signal.
Test [8] deals with Follistatin-related protein 3 (Homo sapiens) (UniProt O95633). Put plainly: FSTL3 binders on small-molecule microarrays, primary screen, biochemical, small-molecule microarray, 635 nm fluorescence (AID 1105).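 Also: score merges emission near 667 nm and signal to noise per printed spot across three slides.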 Particulars: FSTL3 binding, higher = more signal.
In test [9] the target is Dickkopf-related protein 1 (Homo sapiens) (UniProt O94907). Put plainly: DKK1 binders on small-molecule microarrays, primary screen, biochemical, small-molecule microarray, 635 nm fluorescence scan (AID 1106).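 Also: score merges emission near 667 nm with signal to noise over three replicate slides.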 Particulars: DKK1 binding, higher = more signal.
Test [10] relates to Inhibin beta A chain (activin A). In words: INHBA (activin A) binders on microarrays, primary screen, biochemical, small-molecule microarray, 635 nm fluorescence scan (AID 1107).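 Also: mouse activin A protein probed at 4.33 µg/mL on printed slides; score merges bound-protein fluorescence near 667 nm with spot signal-to-noise.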 Particulars: small-molecule microarray binding, higher = more signal.

Calls of active or inactive are those of the source.

Chain of Follistatin-related protein 3 (Homo sapiens) (O95633 whole entry, looked up): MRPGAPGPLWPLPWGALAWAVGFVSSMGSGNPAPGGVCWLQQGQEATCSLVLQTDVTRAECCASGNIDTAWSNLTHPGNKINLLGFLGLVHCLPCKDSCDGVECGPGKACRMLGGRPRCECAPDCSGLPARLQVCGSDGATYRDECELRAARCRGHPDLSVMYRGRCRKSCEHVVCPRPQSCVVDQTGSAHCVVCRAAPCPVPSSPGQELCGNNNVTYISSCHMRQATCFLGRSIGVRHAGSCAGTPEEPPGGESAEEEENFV
Chain of Fibroblast growth factor 10 (Homo sapiens) (O15520 whole entry, looked up): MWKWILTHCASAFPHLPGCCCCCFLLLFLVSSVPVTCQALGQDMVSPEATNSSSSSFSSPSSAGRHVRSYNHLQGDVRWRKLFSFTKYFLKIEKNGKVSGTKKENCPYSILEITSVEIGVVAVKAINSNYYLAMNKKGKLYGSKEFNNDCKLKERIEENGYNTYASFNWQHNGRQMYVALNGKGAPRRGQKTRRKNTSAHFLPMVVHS
Chain of Dickkopf-related protein 1 (Homo sapiens) (O94907 whole entry, looked up): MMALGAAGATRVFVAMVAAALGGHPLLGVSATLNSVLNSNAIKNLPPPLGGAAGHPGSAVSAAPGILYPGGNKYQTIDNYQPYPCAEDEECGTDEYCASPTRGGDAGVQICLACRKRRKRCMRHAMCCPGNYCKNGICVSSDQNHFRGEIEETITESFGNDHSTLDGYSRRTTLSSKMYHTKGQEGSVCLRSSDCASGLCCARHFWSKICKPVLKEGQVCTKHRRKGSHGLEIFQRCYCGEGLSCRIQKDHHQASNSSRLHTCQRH
Chain of Epidermal growth factor receptor (Homo sapiens) (P00533 whole entry, looked up): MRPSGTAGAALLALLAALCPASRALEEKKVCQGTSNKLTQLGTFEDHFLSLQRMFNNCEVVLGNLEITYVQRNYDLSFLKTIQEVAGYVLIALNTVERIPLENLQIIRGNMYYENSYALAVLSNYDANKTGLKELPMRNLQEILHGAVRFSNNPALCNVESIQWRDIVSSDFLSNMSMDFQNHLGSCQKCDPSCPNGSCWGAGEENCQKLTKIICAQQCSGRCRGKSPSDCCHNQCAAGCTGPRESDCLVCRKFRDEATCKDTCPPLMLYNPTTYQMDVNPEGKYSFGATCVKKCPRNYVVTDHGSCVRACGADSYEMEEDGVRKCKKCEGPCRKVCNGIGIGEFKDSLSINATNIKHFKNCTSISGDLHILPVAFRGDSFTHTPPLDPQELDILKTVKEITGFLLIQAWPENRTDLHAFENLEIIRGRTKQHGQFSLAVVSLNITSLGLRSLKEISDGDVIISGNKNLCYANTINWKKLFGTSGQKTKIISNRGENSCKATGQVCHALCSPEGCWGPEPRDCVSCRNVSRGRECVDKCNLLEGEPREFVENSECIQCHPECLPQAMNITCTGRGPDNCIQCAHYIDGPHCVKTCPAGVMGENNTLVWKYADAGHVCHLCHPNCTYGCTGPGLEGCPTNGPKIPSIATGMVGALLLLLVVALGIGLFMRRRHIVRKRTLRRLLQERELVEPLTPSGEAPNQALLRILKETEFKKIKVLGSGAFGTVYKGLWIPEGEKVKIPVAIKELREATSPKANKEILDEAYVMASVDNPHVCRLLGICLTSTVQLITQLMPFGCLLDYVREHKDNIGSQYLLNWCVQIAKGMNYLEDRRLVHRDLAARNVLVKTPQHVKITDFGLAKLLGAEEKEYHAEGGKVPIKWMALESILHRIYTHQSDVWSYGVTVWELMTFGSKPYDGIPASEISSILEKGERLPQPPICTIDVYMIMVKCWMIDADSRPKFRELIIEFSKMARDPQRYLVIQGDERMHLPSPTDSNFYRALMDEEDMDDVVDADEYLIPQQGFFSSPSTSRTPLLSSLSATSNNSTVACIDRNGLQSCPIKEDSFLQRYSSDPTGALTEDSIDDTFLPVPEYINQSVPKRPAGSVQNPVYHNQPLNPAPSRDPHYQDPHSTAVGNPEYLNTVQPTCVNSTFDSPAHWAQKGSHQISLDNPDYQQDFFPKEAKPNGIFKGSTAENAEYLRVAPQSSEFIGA

On to `CCCCN1CC=CC23O[C@@H]4/C=C\CCCOC(=O)C4[C@H]2C(=O)N(CCO)[C@@H]3C1=O` (stereo not given in full), for which the composite z-score in test [1] is 1.77; in test [2], -0.356; in [3], 0.644; in test [5], -1.29; in test [6], -0.782; in test [7] it was -1.26. In addition, the values for the composite z-score in [8], in [9] and in [10] were -1.38, -1.58 and -0.677, respectively. Also, the z-score in test [4] is -0.817 (inactive).
In the case of `CC(C)(C)OC(=O)COc1cccc(C(=O)CCN2CCOCC2)c1`, the composite z-score in test [1] was 0.213; in test [2], 0.684; in test [3], 0.929; in [5], -0.189; in test [6], 0.136; in test [7] it was -0.67. For the same compound, the composite z-score in [8] is -0.272; in test [9], -0.285; in test [10], 1.54. The z-score in [4] is 0.849 (inactive).
As to `Cc1ccc(S[C@]2(C(=O)NCC(F)(F)F)CC(=O)N(Cc3cc(C(F)(F)F)cc(C(F)(F)F)c3)[C@@H]2c2ccc(CO)cc2I)cc1`, the composite z-score in test [1] is 1.4; in test [2] it was -0.647; in test [3], 1.02; in test [5], -1.03; in [6] it was -0.466; in test [7] it was -0.552. Besides, the composite z-score in [8] was 0.0535; in [9], -1.26; in test [10], 0.948. Besides, the z-score in [4] was -0.719 (inactive).
`[N-]=[N+]=Nc1ccccc1C[C@@]1(C(=O)NCCN2CCOCC2)N=C(c2ccc(OCCCO)cc2)O[C@@H]1c1ccccc1N=[N+]=[N-]`: the composite z-score in test [1] is 1.53; in test [2] it was 0.664; in test [3], 1.04; in test [5], 0.968; in test [6], 1.31; in [7], -0.172. In addition, the composite z-score is 0.453 in [8], 0.136 in test [9] and 0.691 in [10]. Moreover, the z-score in test [4] was -0.222 (inactive).
As for `CCOC(=O)C[C@H]1[C@H](OC(=O)c2ccc(C(=O)c3ccccc3)cc2)[C@@H](NC(=O)c2ccc3ccccc3n2)c2cc(OCCCO)ccc2N1C(=O)Cc1ccc(OC)cc1`, the composite z-score in test [1] was -0.318; in [2], 0.57; in test [3], -0.385; in test [5], 0.0466; in test [6], 0.354; in [7] it was 0.196. In addition, the composite z-score in test [8] amounted to 0.346; in test [9] it was 0.239; in test [10], 0.188. Further, the z-score in test [4] was 0.187 (inactive).
In the case of `CN(C)C(=O)[C@@]1(Cc2ccccc2)N=C(c2ccc(OCCCO)cc2)O[C@H]1c1ccccc1`, the composite z-score in [1] was 1.46; in test [2], 1.26; in test [3] it was 1.24; in [5], 1.2; in test [6] it was 1.18; in test [7], -0.591. Also, the composite z-score in [8] was 0.109; in [9], -0.273; in test [10] it was 0.139. The z-score in [4] was -0.24 (inactive).
For the compound `C=CC[C@H](OC(=O)Nc1ccc(SC)cc1)c1ccc(O)c2ccccc12`, the composite z-score is 0.731 in test [1]; -0.0313 in test [2]; 0.296 in test [3]; 0.972 in test [5]; 1.29 in test [6]; 0.961 in [7]. Besides, the composite z-score was found to be 1.08 in test [8], 0.778 in test [9] and 0.932 in test [10]. The z-score in test [4] was -2.98 (inactive).
With `O=C1CS(=O)(=O)C(c2cccc([N+](=O)[O-])c2)N1c1ccccc1` (stereo not given), the composite z-score in test [1] is 0.175; in [2], 0.913; in [3] it was 0.157; in test [5] it was 1.03; in test [6], 0.117; in [7], 0.591. In addition, the results for the composite z-score in test [8], in test [9] and in test [10] were 0.6, 0.625 and 0.32, respectively. Moreover, the z-score in [4] was -0.856 (inactive).
In the case of `CC(CO)N1C(=O)[C@]2(C)C3C(=O)OCCC/C=C\[C@H]3OC23C=CCN(c2ccc(Cl)cc2)C(=O)[C@@H]13` (stereo not given in full), the composite z-score in test [1] is -0.714; in [2] it was -0.0842; in [3] it was 0.167; in [5] it was -0.39; in [6] it was -0.558; in test [7] it was -0.558. Besides, the composite z-score was -0.798 in [8], -0.0396 in test [9] and -0.0439 in [10]. In addition, in test [4], the z-score is -0.712 (inactive).
Turning to `C=CCC(OC(C)=O)[C@@H]1[C@@H](N(Cc2cccc3ccccc23)C(=O)Cc2ccc(OC)cc2)c2cc(OCCCO)ccc2N1C(=O)c1ccc(-c2ccccc2)cc1` (stereo not given in full), the composite z-score was -0.203 in test [1]; 0.0699 in test [2]; 0.44 in test [3]; -0.249 in [5]; -0.179 in test [6]; 0.347 in test [7]. The results for the composite z-score in [8], in test [9] and in test [10] were -0.0555, -0.324 and 1.43, respectively. Besides, in test [4], the z-score is -0.279 (inactive).
With `C=CCNC(=O)[C@@H]1[C@H]2C(=O)O[C@H](c3ccccc3)[C@H](c3ccccc3)N2[C@H](c2ccc(OCCO)cc2)[C@@]12C(=O)N(C(=O)OCCOC)c1ccc(C#Cc3ccc(OC)cc3)cc12`, the composite z-score is 1.29 in [1]; 0.0181 in [2]; 0.299 in [3]; 0.753 in test [5]; 1.27 in [6]; 0.356 in test [7]. The composite z-score in test [8] came to 1.34; in [9], 0.489; in test [10], 0.688. For the same compound, in [4], the z-score is -1.33 (inactive).
Regarding `C=C[C@@H](OC)[C@H](OC(=O)Nc1ccc(OC)cc1)c1ccc(O)c(F)c1`, the composite z-score in test [1] was 1.52; in test [2], -0.515; in test [3], -0.54; in test [5], -0.076; in test [6], -0.242; in [7], -0.459. Further, the composite z-score was -0.0891 in test [8], 0.171 in test [9] and 1.07 in test [10]. The z-score in test [4] is -0.653 (inactive).
Take `COC(=O)C1(CC(C)C)C=C2C(=C(c3ccccc3)C(=O)C2C)CN1` (stereo not given): the composite z-score in [1] was 0.055; in [2], 1.49; in [3], 1.36; in test [5] it was 0.896; in test [6] it was -0.713; in test [7] it was 0.233. Further, the composite z-score in test [8] was 0.261; in test [9], -1.19; in test [10], 1.53. Besides, the z-score in [4] was 1.45 (inactive).
Regarding `CCCCN1CC=CC23O[C@@H]4/C=C\CCC(C)OC(=O)C4[C@H]2C(=O)N(CCCO)[C@@H]3C1=O` (stereo not given in full), the composite z-score in test [1] was 1.16; in test [2] it was -0.235; in test [3], 0.662; in [5], -1.13; in test [6], -0.496; in [7], -0.983. Moreover, the values for the composite z-score in test [8], in test [9] and in [10] were -1.04, -1.37 and -0.372, respectively. In addition, the z-score in [4] is 0.239 (inactive).
For the compound `COc1ccc(CCNC(=O)[C@@]2(Cc3ccccc3I)c3ccccc3C(=O)N(C3CCCCC3)[C@H]2c2ccc(CO)cc2)cc1`, the composite z-score is 1.41 in [1]; 0.0563 in test [2]; 0.58 in [3]; -0.277 in test [5]; 0.302 in test [6]; -0.354 in [7]. Besides, the composite z-score was 0.123 in [8], -0.41 in [9] and 0.272 in [10]. Moreover, the z-score in test [4] was -1.17 (inactive).
With `COC(=O)c1c(CC[C@@H](CO)NC(=O)N[C@@H](C)Cn2cc(-c3ccccn3)nn2)oc(C(C)=O)c1C(=O)OC`, the composite z-score in test [1] is 1.09; in [2] it was -0.18; in [3], -0.495; in test [5], 0.563; in test [6], 0.0696; in test [7], -0.344. Besides, the composite z-score in test [8] was determined as 0.454; in test [9], 0.28; in test [10] it was 0.284. For the same compound, the z-score in test [4] was -1.89 (inactive).
Turning to `COc1cc2c(cc1O)C(C1CC1)N(C)CC2` (stereo not given), the composite z-score is 0.353 in [1]; 0.211 in test [2]; 0.583 in [3]; -0.382 in [5]; -1.3 in test [6]; -1.17 in test [7]. Besides, the values for the composite z-score in [8], in [9] and in test [10] were -0.57, -0.896 and 0.942, respectively. In addition, the z-score in test [4] is -0.451 (inactive).

The values are drawn from PubChem BioAssay.
